PolyA inh – polyadenylation inhibitors in yeast reporter cells, primary screen, luminescence, S. cerevisiae | S. cerevisiae SKY197-pL101 polyadenylation reporter, beta-gal luminescence; efflux-impaired pdr1/pdr3 knockout yeast; score 100 = 6 SD above DMSO | activity score, % at 12 µM | hit rate 0.02% among 300,000;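 active = lowest replicate activity score at least 50, where 100 means six control SD above control mean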;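 also: yeast exposed to compound for 9 h at 30 °C; higher score means more reporter readthrough which indicates perturbed polyadenylation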
GASC-1 inh – inhibitors of GASC-1 histone demethylase, primary screen, biochemical, fluorescence, DELFIA europium. inhibition, % at 2.35 µM. Lysine-specific demethylase 4C (Homo sapiens), Q9H3R0. GST-JMJD2C(1-420) H3K9me3 demethylation. hit rate 0.069% among 330,000;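 active = more than half of a compound's replicate wells show inhibition beyond 50%, single wells judged on their own value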;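 also: signal counts dimethyl H3K9 product captured on neutravidin plate; 0% = median of DMSO wells and 100% = 0.3 times that DMSO median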
ABCB6 inh 2 – ABCB6 transporter inhibitors, primary screen, K562-ABCB6 cells, flow cytometry, MLPCN library | K562-ABCB6 porphyrin accumulation, 1 h; stronger effect = lower value | fluorescence ratio to DMSO, % at 10 µM | hit rate 0.19% among 360,000;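 active = fluorescence ratio to DMSO below 75%, the collection mean minus 3 SD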;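 also: signal is porphyrin accumulated inside mitochondria; 100% equals median channel fluorescence of DMSO control wells; lower ratio means ABCB6 inhibition with less porphyrin fluorescence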
Target sequence (Q9NP58 whole entry, looked up): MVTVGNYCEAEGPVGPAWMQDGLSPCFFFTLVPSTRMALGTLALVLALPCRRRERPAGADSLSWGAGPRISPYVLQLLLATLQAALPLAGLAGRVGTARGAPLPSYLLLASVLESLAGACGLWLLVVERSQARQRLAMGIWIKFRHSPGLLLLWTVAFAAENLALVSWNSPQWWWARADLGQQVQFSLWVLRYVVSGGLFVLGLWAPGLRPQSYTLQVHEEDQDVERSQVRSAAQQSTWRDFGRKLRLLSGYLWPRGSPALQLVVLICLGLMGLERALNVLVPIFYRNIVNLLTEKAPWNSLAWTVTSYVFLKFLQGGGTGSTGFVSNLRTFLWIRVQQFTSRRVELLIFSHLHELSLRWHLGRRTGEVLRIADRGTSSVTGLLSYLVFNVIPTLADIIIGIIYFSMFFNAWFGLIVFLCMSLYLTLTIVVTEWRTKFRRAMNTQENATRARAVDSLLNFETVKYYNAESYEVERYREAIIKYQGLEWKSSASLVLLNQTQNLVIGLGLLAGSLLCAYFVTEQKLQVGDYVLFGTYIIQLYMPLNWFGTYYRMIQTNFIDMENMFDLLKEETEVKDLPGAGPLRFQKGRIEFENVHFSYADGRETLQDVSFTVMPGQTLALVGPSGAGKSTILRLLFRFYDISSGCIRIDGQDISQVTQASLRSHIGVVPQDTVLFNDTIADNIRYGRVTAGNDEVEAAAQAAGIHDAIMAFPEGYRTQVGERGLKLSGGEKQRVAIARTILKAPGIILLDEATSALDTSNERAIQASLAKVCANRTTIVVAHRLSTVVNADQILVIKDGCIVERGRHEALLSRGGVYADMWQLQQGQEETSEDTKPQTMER
VLA-4 inh – inhibition in human VLA-4 binding assay, primary screen, VLA-4 allosteric modulator project, MLPCN library, flow cytometry, VLA-4 expressing cells; hit rate 0.2% among 330,000; ligand binding flow cytometry; Integrin alpha-4 (Homo sapiens), P13612; inhibition, % (about 7 µM as worked out from the volumes in the protocol); in the data active = inhibition above about 50%
* hit, by the source's call; · = not tested or not shown. The list is not random: actives were taken first. Their share in the collection is about 0.44%.

SMILES	PolyA inh	GASC-1 inh	ABCB6 inh 2	VLA-4 inh
CCn1c(=O)c(C(=O)NCCc2ccc(Cl)cc2)c(O)c2ccccc21	3	60*	103	5
O=C(OCn1ncc(Br)c(Br)c1=O)c1ccccc1Cl	-45	-3	46*	35
O=C(NC1CC2CCC1C2)C1COc2ccccc2O1 (stereo not drawn)	14	68*	93	-7
O=C(CN1CCC(NC(=O)C2CCCCC2)CC1)NCc1ccco1	-9	8	93	-1
CCOc1ccc(C(C(=O)NC2CCCCC2)N(C(=O)c2csnn2)C2CC2)cc1 (stereo not drawn)	-17	1	94	14
CC(C)(C)OC(=O)CNC(=O)c1[nH]cnc1C(=O)NCCCCCNC(=O)OC(C)(C)C	-8	-9	74*	-4
O=C(CSc1nc2ccccc2c(=O)n1Cc1ccc(C(=O)NC2CC2)cc1)NCc1ccco1	-12	61*	95	-1
Cc1ccc(S(=O)(=O)Nc2ccc3c(c2)C(=O)N([C@H](C)CO)C[C@H](C)[C@@H](CN(C)Cc2ccc(-c4ccccc4)cc2)O3)cc1	·	56*	88	-7
CC(=O)c1c(COC(=O)c2ccc(Cl)cc2)nc2ccccc2[n+]1[O-]	90*	-4	97	6
CCOc1ccccc1CNC(=O)Cn1c(=O)oc2ccccc21	-19	-1	94	26
CN(c1ccc(OCC(=O)N2CCCCC2)cc1)S(=O)(=O)c1cccs1	2	64*	103	8
COc1cc(/C=C2\SC(=O)N(CCNC(=O)c3sc4cc(F)ccc4c3Cl)C2=O)cc(OC)c1OC	-4	2	73*	2
COc1ccccc1N=Cc1c(C)c(C#N)c2[nH]c3ccccc3n2c1=O	10	58*	106	-21
Cc1cc(NC(=O)C2CC(=O)OC2c2ccccc2)no1 (stereo not drawn)	14	3	74*	6
O=C(CCN1C(=O)C2CC=CCC2C1=O)Nc1cccc(S(=O)(=O)N2CCCCC2)c1 (stereo not drawn)	·	-4	96	22
Cn1nc(CC(=O)Nc2ccc(N3CCN(C(=O)OC(C)(C)C)CC3)cc2)c2ccccc2c1=O	1	-8	30*	4
COc1ccccc1Cn1nnc2c(=O)[nH]c(C3CCN(C(=O)c4ccc(F)cc4)CC3)nc21	-1	7	98	-1
COc1ccc(S(=O)(=O)Nc2ccc3c(c2)C(=O)N([C@H](C)CO)C[C@H](C)[C@H](CN(C)Cc2ccc(C(=O)O)cc2)O3)cc1	·	51*	96	3
COc1ccc2[nH]cc(C(=O)CN3CCC(C)CC3)c2c1	14	9	86	-7
O=C(NCCNc1ccc([N+](=O)[O-])cc1C(F)(F)F)c1ccccc1	0	52*	95	0
COc1ccc(Cl)cc1NC(=O)CCn1c(=O)oc2ccccc21	-15	2	97	-4
CCOC(=O)N1CCN(C(=O)COc2ccc(Br)cc2Cl)CC1	-6	22	93	3
CN(c1ccccc1)S(=O)(=O)c1cc(Cl)ccc1Cl	-1	-2	97	51*
O=S1(=O)CC(N2CCN(CC3CC3)CC2)CN1C1CCCC1 (stereo not drawn)	·	·	101	·
COc1ccc(CCCC(=O)NCCc2ccccc2)cc1	2	17	87	5
SMILES	PolyA inh	GASC-1 inh	ABCB6 inh 2	VLA-4 inh
Cc1ccccc1NC(=O)Cn1c(=O)oc2ccccc21	-29	21	131	16
Cc1cc(S(=O)(=O)Nc2ccc(N3CCOCC3)cc2)ccc1Br	11	-41	97	13
COc1ccc(NC(=O)Nc2cc(C)ccc2OC)cc1	-20	2	97	8
CN(CC(=O)Nc1ccc(Cl)c(S(=O)(=O)N2CCOCC2)c1)C(=O)c1cccs1	·	1	100	-9
Cc1cccc(NS(=O)(=O)c2cc3c(cc2C)n(C)c(=O)c(=O)n3C)c1	10	3	95	7
OCc1csc(=Nc2ccccc2)n1-c1ccccc1	-2	57*	97	-7
Cc1c(Cl)cccc1S(=O)(=O)Nc1ccnn1C	-9	20	97	-14
COc1ccc(N2CCN(C(=O)CSc3nnc(-c4ccco4)n3C)CC2)cc1	-9	64*	·	1
COc1ccc(/C=C/C(=O)C2C(=O)C=C(C)OC2=O)cc1O (stereo not drawn)	10	16	68*	10
CCCn1cnc2c(SCc3ccccc3F)nc(N)nc21	·	·	101	·
COc1ccc(S(=O)(=O)N2CCC(C(=O)NCc3ccncc3)CC2)cc1Cl	9	-17	96	3
O=C(Nc1cccc2ccccc12)OCc1cncs1	0	1	97	17
CCC1CCCCN1S(=O)(=O)c1ccc(NC(=O)c2nc(S(C)(=O)=O)ncc2Cl)cc1 (stereo not drawn)	-32	5	62*	46
COc1cc(C2CC(=O)Oc3c(C(CCN4CCOCC4)c4ccc(N(C)C)cc4)c(OC)cc(OC)c32)cc(OC)c1OC (stereo not drawn)	58*	-2	100	4
Cc1csc(CNC(=O)c2cc(COc3c(C)cccc3C)on2)n1	0	·	96	11
Cc1ccc(S(=O)(=O)c2ccc([N+](=O)[O-])o2)cc1	·	·	50*	·
CCn1cc(C(=O)O)c(=O)c2cc3c(cc21)OCO3	14	3	·	8
C#CCOCCOCCOCCNc1nc(N2CCN(C(=O)CCCCCCCCCCNC(=O)[C@H](CO)n3cc(CCCSC)nn3)CC2)nc(N2CCN(C(=O)CCCCCCCCCCNC(=O)[C@H](CCCCN)n3cc(CCO)nn3)CC2)n1	·	-29	92	-9
O=C1CN(C(=O)CCCc2c[nH]c3ccccc23)c2ccccc2N1	1	54*	93	-18
COc1cccc(NC(=O)COc2ccc(Br)c(C)c2)c1	-13	13	92	-4
COC(C)c1oc2c(C)c3oc(=O)cc(C)c3cc2c1C (stereo not drawn)	-24	2	98	-5
COc1ccc2cc3cc(C(=O)Nc4ccc5c(c4)OCCO5)oc3nc2c1	1	9	84	2
CNC(C)c1cc(OC)ccc1OC (stereo not drawn)	14	-5	97	6
CC1(C)CC2CC(C)(CN2Cc2cccc([N+](=O)[O-])c2)C1 (stereo not drawn)	-2	-2	93	3

Source: PubChem BioAssay (several laboratories)
